# Measurements from PubChem BioAssay (NCI).
# The panel holds about 83,000 compounds, 20% with a hit somewhere; the sample as a whole holds those more often.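 The endpoint reported here, percent growth, reads 100 for growth as untreated, 0 for no net growth and -100 for all cells dead.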 Values without a mark were called inactive. Activity calls are given as the source filed them. The calls were made as follows: active = growth percent below 10; inactive = the rest.
# Tested on: COLO 205 colon
# Assay: NCI-60 one-dose screen, 48 h (100 = growth as untreated, 0 = no growth, -100 = all killed)
# Conditions: 10 µM unless noted
row,SMILES,growth
1,COc1ccc(-c2nc(SCC(C)C)nc(N/N=C\c3cccc([N+](=O)[O-])c3)c2C#N)cc1,85.8%
2,Cc1cc(F)cc(NS(=O)(=O)c2ccc(-c3cnc(C4CC4)o3)cc2)c1,1.45% (active)
3,C/C(=N\NC(=O)CSc1nc2sc3c(c2c(=O)n1-c1ccccc1)CCC(C)C3)c1ccc(Cl)cc1 (stereo not given),26.5%
4,COc1ccc(NC(=O)[C@H](C)N)cc1C(=O)Nc1cccc(-c2cc(=O)c3c(OC)c(OC)c(OC)cc3o2)c1,69.6%
5,CC[C@H](C)[C@H]1NC(=O)[C@@H]([C@H](O)C(C)C)NC(=O)[C@@H](C)N(C)C(=O)[C@H](C)N(C)C(=O)[C@H](CC(C)C)NC(=O)[C@H](CC(C)C)N(C)C(=O)[C@H](C)N(C)C1=O,-8.56% (active)
6,IP(CCCSc1n(Cc2ccc3ccccc3c2)c(-c2ccccc2)c(-c2ccccc2)[n+]1Cc1ccc2ccccc2c1)(c1ccccc1)(c1ccccc1)c1ccccc1,-9.45% (active)
7,N/C(=N\OC(=O)CSc1nc2ccccc2s1)c1ccc(Cl)cc1,106%
8,CC(=O)NC(C)(C)C(=O)N[C@@H](C)C(=O)NC(C)(C)C(=O)N[C@@H](C)C(=O)NC(C)(C)C(=O)N[C@@H](C)C(=O)N[C@@H](CCC(N)=O)C(=O)NC(C)(C)C(=O)N[C@H](C(=O)NC(C)(C)C(=O)NCC(=O)N[C@@H](CC(C)C)C(=O)NC(C)(C)C(=O)N1CCC[C@H]1C(=O)N[C@H](C(=O)NC(C)(C)C(=O)NC(C)(C)C(=O)N[C@@H](CCC(N)=O)C(=O)N[C@@H](CCC(N)=O)C(=O)N[C@H](CO)CC1CCCCC1)C(C)C)C(C)C,-12% [5 µM] (active)
9,CCOC(=O)C1=C(C)Nc2nnc(Nc3ccccc3)n2C1c1ccccc1 (stereo not given),88.9%
10,COc1cc(OC)c(S(N)(=O)=O)cc1C(=O)/C=C/c1ccccc1,27.5%
11,CCOC(=O)/C(F)=C/C1CC1C1CCCCC1 (stereo not given),110%

# Tested on: DU-145 prostate
# Assay: as above
# Conditions: 10 µM unless noted
row,SMILES,growth
1,CC(=O)Oc1ccc(CCN2C(=O)CSC2=S)cc1,11%
2,COc1cc(/C=N/n2cnc3oc(-c4ccccc4)cc3c2=N)cc(CN2CCOCC2)c1O,89.3%
3,CCOC(=O)/C=c1\sc2n(c1=O)C1C(NN=2)N(CC)C(=O)N1CC (stereo not given),75.3%
4,CN(C)c1ccc(/C=N/Nc2nc(N/N=C/c3ccc(N(C)C)cc3)nc(N3CCOCC3)n2)cc1,92.7%
5,COc1cc2oc(-c3cccc(NC(=O)c4cc(NC(=O)[C@H](C)NC(=O)OC(C)(C)C)ccc4C)c3)cc(=O)c2c(OC)c1OC,62.2%
6,CN1CCN(Cc2ccc(NC(=O)c3cncc(C#Cc4cnc5ccc(NC6CCOCC6)nn45)c3)cc2C(F)(F)F)CC1,-95.2% (active)
7,O=C(Nc1ccc(Cl)cc1)Nc1nc2ccc([N+](=O)[O-])cc2s1,14%
8,CCCCCCNC(=O)Oc1ccc(/C(=C(/C)c2ccc(OC)cc2)c2ccc(OCCN3CCCC3)cc2)cc1,91.6%
9,O=c1c2ccccc2nc(COc2ccccc2)n1/N=C/C=C/c1ccccc1,104%
10,CCCCCc1ccc(S(=O)(=O)N(C(C)=O)c2cccc(-c3csc(N(CCN4CCN(C)CC4)C(C)=O)n3)c2)cc1,41.6%
11,O=C(NNc1nc2cc(F)c(F)cc2n2cccc12)c1ccncn1,22.2%
12,O=C(CCCCCCN1CC(=O)N2[C@@H](c3cccc(Cl)c3)c3[nH]c4ccccc4c3C[C@H]2C1=O)NO,46.3%
13,O=C(/C=C/c1cn(-c2ccccc2)nc1-c1ccc(Cl)cc1)c1cc2ccccc2oc1=O,63.7%
14,COc1cc(/C=C/C(=O)c2ccc(NC(=O)COc3cccc4cccnc34)cc2)cc(OC)c1OC,78.1%
15,O=C(Nc1cccc(Cl)c1)Nc1nc2ccc([N+](=O)[O-])cc2s1,15.2%
16,O=C(NNc1nc2cc(F)cc(F)c2n2cccc12)c1ccncn1,18.7%
17,C[C@H]1[C@H](C)CC[C@]2(COC(=O)c3cccnc3)CC[C@]3(C)C(=CC[C@@H]4[C@@]5(C)CCCNC(C)(C)[C@@H]5CC[C@]43C)[C@H]12,84.4%
18,CN1CCN(c2ccc(NC(=O)Nc3ccc4c(ccn4-c4cccc(C(N)=O)n4)c3)cc2C(F)(F)F)CC1,77.2%
19,COc1ccc(OC)c([C@H]2c3[nH]c4ccccc4c3C[C@H]3C(=O)N(CCCCCCC(=O)NO)CC(=O)N23)c1,90.1%
20,CS(=O)c1nccc(-c2c(-c3ccc(F)c(OCc4ccccc4)c3)nc3sccn23)n1 (stereo not given),4.02% (active)

row,SMILES,growth
1,CC(=O)NC(C)(C)C(=O)N1CCC[C@H]1C(=O)NC(C)(C)C(=O)N[C@@H](C)C(=O)NC(C)(C)C(=O)N[C@@H](C)C(=O)N[C@@H](CCC(N)=O)C(=O)NC(C)(C)C(=O)N[C@H](C(=O)NC(C)(C)C(=O)NCC(=O)N[C@@H](CC(C)C)C(=O)NC(C)(C)C(=O)N1CCC[C@H]1C(=O)N[C@H](C(=O)NC(C)(C)C(=O)NC(C)(C)C(=O)N[C@@H](CCC(N)=O)C(=O)N[C@@H](CCC(N)=O)C(=O)N[C@H](CO)Cc1ccccc1)C(C)C)C(C)C,62.9% [4.25 µM]
2,C=C(C)[C@@H]1CC[C@]2(C(=O)NCCCN(CCC#N)CCC#N)CC[C@]3(C)[C@H](CC[C@@H]4[C@@]5(C)CCC(=O)C(C)(C)[C@@H]5CC[C@]43C)[C@@H]12,109%
3,O=C(CN1C(=O)S/C(=C\c2ccccc2)C1=O)Nc1ccc(C(=O)/C=C/c2cc3ccccc3nc2Cl)cc1,91.4%
4,N#Cc1c(-c2cccs2)cc(-c2cnccn2)nc1SCC(=O)NNC(=S)Nc1ccc(F)cc1,109%
5,CN1CCN(c2nc(-c3cnc4ccccc4n3)cc3ccccc23)CC1,77.1%
6,Cc1cc(O)c(=O)cc2c1C[C@H]1CC(C)(C)/C=C/C[C@]3(C)Oc4cc(=O)c(O)cc(C)c4C[C@H]3C[C@H](O)[C@@]1(C)O2,16.1%
7,CC(C)=CCC[C@](C)(O)[C@H]1CC[C@]2(C)[C@@H]1CC[C@@H]1[C@@]3(C)CCC(NC(=O)c4ccccc4C(=O)O)C(C)(C)[C@@H]3CC[C@]12C (stereo not given in full),96.4%
8,CN1CCN(c2ccc3c(C(N)=O)c(NC(=O)c4ccc(C(C)(C)C)cc4)sc3c2)CC1,87.4%
9,COc1ccc(-c2nc(SCC(C)C)nc(N/N=C\c3cccc([N+](=O)[O-])c3)c2C#N)cc1,70.5%
10,Cc1cc(F)cc(NS(=O)(=O)c2ccc(-c3cnc(C4CC4)o3)cc2)c1,23.7%
11,C/C(=N\NC(=O)CSc1nc2sc3c(c2c(=O)n1-c1ccccc1)CCC(C)C3)c1ccc(Cl)cc1 (stereo not given),22.8%
12,COc1ccc(NC(=O)[C@H](C)N)cc1C(=O)Nc1cccc(-c2cc(=O)c3c(OC)c(OC)c(OC)cc3o2)c1,60.8%
13,CC[C@H](C)[C@H]1NC(=O)[C@@H]([C@H](O)C(C)C)NC(=O)[C@@H](C)N(C)C(=O)[C@H](C)N(C)C(=O)[C@H](CC(C)C)NC(=O)[C@H](CC(C)C)N(C)C(=O)[C@H](C)N(C)C1=O,1.83% (active)
14,IP(CCCSc1n(Cc2ccc3ccccc3c2)c(-c2ccccc2)c(-c2ccccc2)[n+]1Cc1ccc2ccccc2c1)(c1ccccc1)(c1ccccc1)c1ccccc1,34.7%
15,N/C(=N\OC(=O)CSc1nc2ccccc2s1)c1ccc(Cl)cc1,105%
16,CC(=O)NC(C)(C)C(=O)N[C@@H](C)C(=O)NC(C)(C)C(=O)N[C@@H](C)C(=O)NC(C)(C)C(=O)N[C@@H](C)C(=O)N[C@@H](CCC(N)=O)C(=O)NC(C)(C)C(=O)N[C@H](C(=O)NC(C)(C)C(=O)NCC(=O)N[C@@H](CC(C)C)C(=O)NC(C)(C)C(=O)N1CCC[C@H]1C(=O)N[C@H](C(=O)NC(C)(C)C(=O)NC(C)(C)C(=O)N[C@@H](CCC(N)=O)C(=O)N[C@@H](CCC(N)=O)C(=O)N[C@H](CO)CC1CCCCC1)C(C)C)C(C)C,55.5% [5 µM]
17,CCOC(=O)C1=C(C)Nc2nnc(Nc3ccccc3)n2C1c1ccccc1 (stereo not given),81.6%
18,COc1cc(OC)c(S(N)(=O)=O)cc1C(=O)/C=C/c1ccccc1,1.92% (active)
19,CCOC(=O)/C(F)=C/C1CC1C1CCCCC1 (stereo not given),105%
